Shown are actives, neighbours in structure and some others; about 3.5% of the full set was active somewhere.
JMJD2E inh – qHTS Assay for Inhibitors of Human Jumonji Domain Containing 2E (JMJD2E). Potency, µM (top dose mostly 57.1 µM), inactives show at the highest dose activity change, negative = inhibition, hits mostly inhibitors. JMJD2E catalytic domain, FDH-coupled NADH fluorescence (FDH is formaldehyde dehydrogenase). 230,000 compounds, 1.6% hits; active = well fitted inhibition curve with a large enough effect, not every such curve was filed as active; inconclusive = small, poorly fitted or top-dose-only effect, or another doubt; inactive = no such curve, though single readings can be large or run the other way;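 also: 0% = wells with enzyme and -100% = buffer wells without enzyme; nearly all actives have a fitted effect of over 50% in size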
Target sequence (B2RXH2 1-337 limits assumed): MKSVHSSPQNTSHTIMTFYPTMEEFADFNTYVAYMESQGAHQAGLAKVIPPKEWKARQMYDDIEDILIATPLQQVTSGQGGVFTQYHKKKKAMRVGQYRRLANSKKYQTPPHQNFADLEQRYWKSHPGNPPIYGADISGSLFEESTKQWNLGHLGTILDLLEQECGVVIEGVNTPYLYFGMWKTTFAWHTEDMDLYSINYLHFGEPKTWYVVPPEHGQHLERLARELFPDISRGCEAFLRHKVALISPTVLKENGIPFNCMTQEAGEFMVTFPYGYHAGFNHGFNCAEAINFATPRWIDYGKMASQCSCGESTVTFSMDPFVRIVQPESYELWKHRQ
TRb SRC2 PPI – qHTS for Inhibitors of the Interaction of Thyroid Hormone Receptor and Steroid Receptor Coregulator 2 | Thyroid hormone receptor beta (Homo sapiens), P10828 | TRbeta-SRC2 peptide binding, fluorescence polarization; receptor liganded with 1 µM T3 | Potency, µM (doses to about 106 µM), for the others: at the highest dose activity change, negative = inhibition, most hits filed as inhibitors | 280,000 compounds, 0.065% hits | AID 1469, 2008;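 also: plate controls were bound peptide for no effect and peptide without receptor for full effect; nearly all actives have a fitted effect of over 50% in size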
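Polarization signal, normalized between peptide-alone and full complex controls, measured compound effects on T3-liganded human TRb LBD (0.6 uM) binding 20 nM Texas Red SRC2 peptide after 5 hr.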
Tau fluor cs – Counterscreen qHTS for Inhibitors of Tau Fibril Formation, Fluorescence Polarization; Potency, µM (top dose mostly 57.7 µM), for inactives: at the highest dose activity change, negative = decrease; AID 1463, 2008; 280,000 compounds, 0.93% hits; tau K18 P301L Alexa594 fluorescence, heparin fibrillization; also: nearly all actives have a fitted effect of over 55% in size
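Human tau K18 P301L (15 uM unlabeled, 0.24 uM Alexa 594-labeled) in 100 mM sodium acetate pH 7 with 20 uM heparin, 6 hr at 37 C. ThT 30 uM added, 1 hr ambient; Alexa 594 FP and total fluorescence read at 555/632 nm.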
TexasRed fluor – Total Fluorescence Counterscreen for Inhibitors of the Interaction of Thyroid Hormone Receptor and Steroid Receptor Coregulator 2; TRb/SRC2 Texas Red total fluorescence interference; Potency, µM (top dose mostly 106 µM), for the others: at the top dose fluorescence change, negative = quenching; 280,000 compounds, 0.29% hits; AID 1479, 2009; active = well fitted curve in either direction with a large enough effect; inconclusive = small, poorly fitted or top-dose-only effect
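Human TRb ligand-binding domain at 0.6 uM with 20 nM Texas Red SRC2 peptide in Tris buffer containing 1 uM T3 and 5% DMSO, incubated with compound 5 h at ambient temperature. Total fluorescence (555/632 nm) calculated as parallel + 2 × perpendicular.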
Tau fibril FP – qHTS for Inhibitors of Tau Fibril Formation, Fluorescence Polarization; Potency, µM (highest dose often 57.7 µM), without a hit: top-dose activity, negative = inhibition, actives largely listed as inhibitors; 280,000 compounds, 0.39% hits; K18 P301L tau heparin fibrillization, Alexa594 FP, 6 h; Microtubule-associated protein tau (Homo sapiens), P10636; also: nearly all actives have a fitted effect of over 55% in size
Target sequence (P10636 561-689 P618L limits assumed): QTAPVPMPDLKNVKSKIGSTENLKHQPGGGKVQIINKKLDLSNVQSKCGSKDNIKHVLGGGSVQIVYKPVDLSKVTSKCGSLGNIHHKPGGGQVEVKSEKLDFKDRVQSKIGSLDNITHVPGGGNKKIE
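Recombinant K18 P301L […], labeled with Alexa 594 at 0.24 uM over 15 uM unlabeled; heparin inducer 20 uM final; 37 C, 6 hr; FP endpoint.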
Tau fibril ThT – qHTS for Inhibitors of Tau Fibril Formation, Thioflavin T Binding; Microtubule-associated protein tau (Homo sapiens), P10636; recombinant tau K18 P301L (four-repeat tau fragment), heparin-induced fibrillization, ThT fluorescence; Potency, µM (series often up to 57.4 µM), for the others: top-dose activity, negative = inhibition, actives largely listed as inhibitors; 270,000 compounds, 2.1% hits; also: nearly all actives have a fitted effect of over 55% in size
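K18 P301L tau (15 uM + 0.24 uM Alexa 594-tagged), heparin 20 uM, NaOAc pH 7, 6 h 37 C; ThT 30 uM, 1 h RT, ex 450/em 510 nm.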
Active calls of the source: *; ? = inconclusive; · = no result given; [ ] = another dose, or the depositor's remark. Unless noted, calls follow the shape of the dose curve; as a rule, active = well fitted curve in the direction sought with a large enough effect; inconclusive = small, poorly fitted or top-dose-only effect, or another doubt; inactive = no such curve, though single readings can be large; an effect the other way counts as inactive or inconclusive. Unless noted, % is scaled to controls: 0 for no effect and ±100 for the full control effect; potency is read from the fitted curve at half-maximal effect.

SMILES	JMJD2E inh	TRb SRC2 PPI	Tau fluor cs	TexasRed fluor	Tau fibril FP	Tau fibril ThT
CCOC(=O)C1=C(C)N=c2s/c(=C/c3ccccc3)c(=O)n2C1c1ccc(OC)c(OC)c1 (stereo unspecified)	-3%	-1%	-9%	-3%	1%	-15%
CCOc1ccc(/C=C2\SC(=O)N(c3ccc(O)cc3)C2=O)cc1OC	13%	8%	4%[0.0958 µM]	-1%	-3%[0.0958 µM]	·
N#Cc1nc(-c2cccc3ccccc23)oc1NCC1CCCO1 (stereo unspecified)	?	-1%	16µM*[quencher]	-5%	?	?
C=CCn1cccc(/C=C/C(=O)c2ccc(C(C)(C)C)cc2)c1=S	-6%	-15%	-11%	1%	16%	20µM*
CN1CCc2nc(SCC(=O)Nc3ccc(F)cc3)c(C#N)cc2C1	?	-2%	?	-4%	-2%	14µM*
Cc1ccc(C(=O)C(NC(=O)c2ccco2)Nc2sc3c(c2C(N)=O)CCCC3)cc1 (stereo unspecified)	?	-11%	?	-3%	-12%	28µM*
Oc1ccc2ccccc2c1/C=N/Nc1ccccc1	7.9µM*	-1%	11µM*[quencher]	0%	?	18µM*
CC(C=CC1=C(C)CCCC1(C)C)=CC=CC(C)=CC(=O)Nc1ccc(O)cc1	·	-3%[201 µM]	·	-2%[201 µM]	·	·
NS(=O)(=O)c1ccc(NC(=O)COc2ncnc3sccc23)cc1	-3%	-4%	-6%	-1%	-3%	4%
O=C(Cc1cccc2ccccc12)Nc1ccc(OC(F)F)c(Cl)c1	?	1%	?	-2%	?	4%
CC(C)c1ccc(C2CC(=O)N3CN(Cc4ccco4)CSC3=C2C#N)cc1 (stereo unspecified)	-23%	6%	-24%	-3%	?	22µM*
CSCSC1=C(C#N)C(c2ccc(Cl)cc2)C(C(C)=O)=C(C)N1 (stereo unspecified)	?	-20%	-27%	0%	-3%	-12%
CSc1ccccc1N=Cc1nc(-c2ccccc2)oc1O	-20%	-2%	?	-6%	-11%	20µM*
CN(C)c1ccc(N/C=C/C(=O)C(C)(C)C)cc1	7.1µM*	45µM*	?	?	?	16µM*
CC(C)(C)C(=O)[C@@H]1[C@@H]2C(=O)N(C3CCCCC3)C(=O)[C@@H]2[C@H]2c3ccccc3C=CN12	?	2%	?	-2%	?	32µM*
COc1ccc(N2CCN(C(CNC(=O)C(=O)NCc3ccc(C)cc3)c3cccnc3)CC2)cc1 (stereo unspecified)	·	1%	-11%	6%	1%	-10%
CCN(CCCNC(=O)c1cc2cc3cc(C)ccc3nc2s1)c1cccc(C)c1	·	2%	7.9µM*[quencher]	-5%	10%	?
CC1=CC(C)(C)Nc2ccc(OC(=O)C(Cc3ccccc3)N3C(=O)c4ccccc4C3=O)cc21 (stereo unspecified)	-9%	4%	?	0%	11%	-17%
Cc1ccc(NC(=O)CNc2ccc(Cl)c(Cl)c2)cc1S(=O)(=O)N(C)C	7%	7%[53 µM]	16µM*[quencher]	-2%[53 µM]	-6%	-4%
COc1ccc(N=C2NN=C(c3ccc4c(c3)OCCO4)CS2)cc1	-17%	-3%	?	-1%	?	7.1µM*
CN(C)NC(=S)Nc1cccc(C(F)(F)F)c1	14%	0%	-5%	0%	9%	-9%
COc1ccc(CCNC[C@@H](O)c2ccc(O)cc2)cc1OC	5%	4%	-3%	-1%	5%	1%
O=S(=O)(N/N=C\c1ccc2c(c1)OCO2)c1ccc(Cl)cc1	10%	-3%	-20%	-5%	-1%	-3%
N#Cc1cc(N)ccc1Sc1ccc(Cl)cc1	?	2%	16µM*[quencher]	-1%	-1%	-15%
Cc1ccc(NC(=O)Cn2c(=O)n(Cc3ccc(C(=O)NCc4ccc5c(c4)OCO5)cc3)c(=O)c3ccccc32)cc1	·	-3%	-18%	6%	32µM*	2%
SMILES	JMJD2E inh	TRb SRC2 PPI	Tau fluor cs	TexasRed fluor	Tau fibril FP	Tau fibril ThT
CCc1cc(C(=O)N2CCCC(CCC(=O)NCc3cccc(OC)c3)C2)no1 (stereo unspecified)	12%	2%	-5%	0%	-5%	-4%
COCCNC(=S)N(CCc1c(C)[nH]c2ccc(Cl)cc12)Cc1cccs1	-7%	4%	8.9µM*[quencher]	-1%	9%	-17%
Cc1cc(O)c(C(C)C)cc1NC(=O)Nc1cccc2ccccc12	-25%	0%	25µM*[quencher]	-1%	18%	?
O=C(CNC1CCCCCC1)Nc1ccc(N2CCCC2)cc1	-6%	3%	-9%	2%	4%	-14%
Cc1nc(SCc2cccc(F)c2)[nH]c(=O)c1C#N	28µM*	4%	-14%	3%	-3%	-20%
O=C(Nc1ccccc1Br)c1ccccc1-c1ccccc1	-1%	-1%	-19%	-2%	-10%	-13%
N#C/C(=C\c1ccc(OC(=O)c2ccc(Br)s2)cc1)c1nc2ccccc2[nH]1	18µM*	-11%	-23%	1%	?	?
CC(C)CNC(=O)COC(=O)c1c2c(nc3ccccc13)/C(=C/c1cccs1)CC2	?	1%	?	-3%	-7%	?
Cc1ccccc1C(=O)Nc1ccc2c(C#N)c3nc4ccccc4nc3n2c1	?	4%[53 µM]	?	?	-9%	5µM*
CCNC(=S)N1CCN(S(=O)(=O)c2ccc(C)c(C)c2)CC1	?	2%	-2%	-2%	3%	7%
COc1ccc(NC(=S)N/N=C2\CC(C)(C)Oc3ccc(O)cc32)cc1	?	0%	28µM*[quencher]	-1%	-4%	?
Cc1cc(SCC(=O)c2ccc(O)c(O)c2)n2nc(C)c(-c3ccccc3)c2n1	?	-2%	11µM*[quencher]	-5%	-4%	?
Cc1ccc(/C=C/C(=O)c2cc(Br)ccc2OC(=O)c2ccco2)cc1	-13%	-4%	-8%	-7%	13%	?
S=C(Nc1ccccc1Cl)N1CCCC1	-9%	-5%	6%	-1%	14%	2%
Cc1ccc(-n2c(=O)c3ccc(C(=O)NCc4ccccc4Cl)cc3n(CC(=O)Nc3cccc(F)c3)c2=O)cc1	·	-4%	?	0%	16µM*	7%

High-throughput results deposited in PubChem by National Center for Advancing Translational Sciences (NCATS).
